PubChem BioAssay AID1851 (National Center for Advancing Translational Sciences (NCATS), 2009)
In all, about 16,000 compounds went through this assay and about 5,700 (36%) were called active. Not shown: some 24% with an inconclusive outcome. This is one part of the list. A number with no mark means an inactive call. Calls come from the whole dose curve; as a rule, active = well fitted curve in the direction sought with a large enough effect; inconclusive = small, poorly fitted or top-dose-only effect, or effect the other way; inactive = no such curve, though single readings can be large or run the other way.

molecular target: Cytochrome P450 1A2 (Homo sapiens) (UniProt P05177); assay: Cytochrome panel assay with activity outcomes; conditions: recombinant CYP, pro-luciferin dealkylation, luminescence, p450-cyp1a2; series mostly up to 57.1 µM
Sequence (P05177 whole entry, looked up): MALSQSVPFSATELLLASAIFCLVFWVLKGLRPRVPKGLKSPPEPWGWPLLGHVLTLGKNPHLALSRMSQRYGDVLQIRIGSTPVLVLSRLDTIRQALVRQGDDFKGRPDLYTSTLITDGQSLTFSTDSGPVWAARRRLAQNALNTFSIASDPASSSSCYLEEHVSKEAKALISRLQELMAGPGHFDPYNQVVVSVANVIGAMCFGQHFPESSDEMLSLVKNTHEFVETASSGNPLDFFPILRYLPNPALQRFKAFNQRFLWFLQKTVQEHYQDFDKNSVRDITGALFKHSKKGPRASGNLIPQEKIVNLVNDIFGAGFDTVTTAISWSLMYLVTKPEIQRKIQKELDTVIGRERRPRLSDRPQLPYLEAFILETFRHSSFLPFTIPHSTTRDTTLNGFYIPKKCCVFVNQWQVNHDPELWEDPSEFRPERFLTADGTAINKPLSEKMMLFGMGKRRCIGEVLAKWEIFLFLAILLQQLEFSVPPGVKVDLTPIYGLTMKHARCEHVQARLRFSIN
% is set by controls: 0 for no effect and ±100 for the full control effect.

Row | SMILES | AC50 | activity, negative = inhibition
1 | COC(=O)c1cnn(C(=O)c2ccccc2Br)c1N | 8.91 µM (active) | –
2 | O=C(c1cnccn1)N1CCC2(CCCN(c3ncccn3)C2)CC1 | inactive | –
3 | COCCn1c(=O)c(-c2cccs2)nc2cnc(N3CCN(C)CC3)nc21 | 15.8 µM (active) | –
4 | Cc1ccc(Sc2nc(C)cc(C)c2S(C)(=O)=O)cc1 | 10 µM (active) | –
5 | C=CCn1cc(/C=N\NC(=O)c2cc3c(ccc4ccccc43)o2)c2ccccc21 | 1 µM (active) | –
6 | N=C(N)SCc1nc2ccccc2c(=O)n1-c1ccccc1Cl | 1.26 µM (active) | –
7 | COc1ccc(C(=O)NC(C)c2cc(OC)c(OC)cc2Br)cc1 (stereo unspecified) | 14.1 µM (active) | –
8 | COCCCNC(=O)c1c(N)n(/N=C/c2ccccn2)c2nc3ccccc3nc12 | 2 µM (active) | –
9 | COC(=O)CSc1nc(C)cc(C(F)(F)F)c1C#N | 2 µM (active) | –
10 | C=CCSc1nc2c(sc3nc(C)cc(C)c32)c(=O)[nH]1 | 1.12 µM (active) | –
11 | CC(=O)OCC(=O)[C@@]1(O)CC[C@@H]2[C@H]3CCC4=CC(=O)C=C[C@]4(C)[C@]3(F)[C@@H](O)C[C@@]21C | – | -3.35% [at 25.6 µM]
12 | C=C1C=C(Br)C2(OCCCO2)[C@H]2OC12 (stereo partly specified) | – | -2.64% [at 11.4 µM]
13 | O=C(N/N=C/c1cccc(F)c1)c1csc2c1CCCC2 | 4.47 µM (active) | –
14 | C[C@@H](c1ccccc1)N1C(=O)[C@H]2[C@H]3[C@H](O)[C@H](O)C/C(=N/OCc4ccccc4)[C@H]3CC[C@@H]2C1=O | – | -3.77% [at 11.4 µM]
15 | COC(=O)Cc1c(C)nc2nc(NCc3ccccc3OC)[nH]n2c1=O | inactive | –
16 | C#CCCCO/N=C1/C[C@@H](O)[C@@H](O)[C@@H]2[C@@H]3C(=O)N(C4CCCCC4)C(=O)[C@H]3CC[C@H]12 | – | 7.63% [at 11.4 µM]
17 | CC1CCCC(NC(=O)C2CCN(S(=O)(=O)N3CCC4(CC3)OCCO4)CC2)C1C (stereo unspecified) | inactive | –
18 | COc1ccc(C(C)(C)C)cc1NC(=O)c1cncc(Br)c1 | 1 µM (active) | –
19 | O=C(NCc1ccccc1)c1ccc(S(=O)(=O)N2CCCc3ccccc32)cc1 | inactive | –
20 | Cc1cccn2c(/C=N/OCc3cccc(F)c3)c(-c3ccc(Cl)cc3)nc12 | 2 µM (active) | –
21 | COC(=O)[C@H](CCSC)NC(=O)C/C=C\[C@@H](C)CO | – | 2.44% [at 11.4 µM]
22 | CS(=O)(=O)N1CCC2(CC1)CN(c1cccc(-c3ccccc3)c1)C2 | 5.01 µM (active) | –
23 | O=C(OCc1nc2ccccc2[nH]1)C12CC3CC(CC(C3)C1)C2 | 22.4 µM (active) | –

Row | SMILES | AC50 | activity, negative = inhibition
24 | CC(C)(C)c1[nH]nc2c1C(c1ccc(OC(=O)c3ccco3)cc1)C(C#N)=C(N)O2 (stereo unspecified) | 31.6 µM (active) | –
25 | O=C(ON=C1CCN(S(=O)(=O)c2ccccc2)CC1)c1ccccc1 | inactive | –
26 | CC(=O)N[C@@H](C(=O)O)C(C)(C)SN=O | inactive | –
27 | Cc1cc(C)cc(Oc2coc3cc(OC(=O)c4cccs4)ccc3c2=O)c1 | 2 µM (active) | –
28 | Cc1ccc(C)c(-c2nn(-c3cc(N4CCN(CCO)CC4)ccc3[N+](=O)[O-])c(=O)c3ccccc23)c1 | inactive | –
29 | O=C(NCc1cccnc1)C1COc2ccccc2O1 (stereo unspecified) | 15.8 µM (active) | –
30 | Cc1ccc(C(=O)NCc2ccc(N3CCN(C(=O)OC(C)(C)C)CC3)cc2)cc1 | inactive | –
31 | O=C(NNC(=O)c1sc2ccccc2c1Cl)Nc1ccc(Cl)cc1 | 0.501 µM (active) | –
32 | CC(C)Cn1c(-c2nn(C)cc2Cl)n[nH]c1=S | 25.1 µM (active) | –
33 | Cc1noc(C)c1C(=O)N1CCC[C@@]2(CCN(Cc3ccccc3)C2)C1 | inactive | –
34 | C[C@@H]1C[C@H](OC(=O)[C@@H](O)c2ccccc2)CC(C)(C)N1C | – | -5.2% [at 25.6 µM]
35 | O=C(O)[C@@H](O)[C@@H](O)[C@@H](O)[C@@H](O)C(=O)O (tested in a mixture with another compound) | – | -1.46% [at 25.6 µM]
36 | CC(C)NC[C@@H](O)COc1ccc(COCCOC(C)C)cc1 | inactive | –
37 | O=C(O)[C@H](Cc1c[nH]c2ccccc12)N1C(=O)c2ccccc2C1=O | – | -8.32% [at 2.29 µM]
38 | COc1ccc(S(=O)(=O)NCc2ccc(C(=O)N3CCN(c4ccccn4)CC3)cc2)cc1 | inactive | –
39 | COc1ccc([C@H]2Sc3ccccc3N(CCN(C)C)C(=O)[C@H]2OC(C)=O)cc1 | inactive | –
40 | O=C(CSc1nnc2sc3ccccc3n12)NCc1ccco1 | 10 µM (active) | –
41 | O=C(Nc1nnc(-c2ccc(Cl)cc2)o1)Nc1ccccc1Cl | 1.58 µM (active) | –
42 | Cc1noc(C)c1-c1cc(NCc2cccnc2)ncn1 | 1 µM (active) | –
43 | CCn1c(SCC(=O)Nc2ccccc2C(=O)OC)nnc1-c1ccc(N)cc1 | 14.1 µM (active) | –
44 | Cc1ccc(OCC(=O)Nc2ccc(Cl)cc2)c(-n2nc3ccccc3n2)c1 | 3.55 µM (active) | –
45 | CCC(C)NC(=O)CCS(=O)(=O)c1ccc(Br)s1 (stereo unspecified) | inactive | –
46 | COc1ccc(O[C@H]2C=C[C@@H](c3ccccc3)O[C@H]2COC(=O)CC/C(C)=N\O[C@@H](C)CN2CCCCc3nc(C)c(C)cc32)cc1 | – | -2.12% [at 11.4 µM]
